GPR151 ag: activates the human receptor GPR151. Q8TDV0. PathHunter beta-arrestin GPR151 cells, luminescence. activation, % at 11.2 µM. 1% of 650,000 active; in the data active means activation above about 4.9%;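 further: 0% = median of compound wells and 100% = cells with positive control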
Target sequence (Q8TDV0 whole entry, looked up): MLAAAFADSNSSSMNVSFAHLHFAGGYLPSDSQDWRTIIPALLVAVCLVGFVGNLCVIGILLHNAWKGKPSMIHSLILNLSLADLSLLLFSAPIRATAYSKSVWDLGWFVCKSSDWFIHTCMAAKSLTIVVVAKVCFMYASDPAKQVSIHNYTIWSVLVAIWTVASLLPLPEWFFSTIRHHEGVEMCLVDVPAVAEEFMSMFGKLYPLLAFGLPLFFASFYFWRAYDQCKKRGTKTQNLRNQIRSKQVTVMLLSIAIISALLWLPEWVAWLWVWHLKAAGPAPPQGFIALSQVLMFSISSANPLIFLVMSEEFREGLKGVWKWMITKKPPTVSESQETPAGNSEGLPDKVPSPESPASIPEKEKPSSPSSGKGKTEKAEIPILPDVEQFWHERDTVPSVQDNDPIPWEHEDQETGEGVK
MITF primary: inhibitors of human MITF; AlphaScreen MITF homodimerization, bead proximity signal; inhibition, % at 2.6 µM; O75030; 0.91% of 650,000 active; in the data active means inhibition above about 50%;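 further: 0% = vehicle wells with protein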
TEAD-YAP block: TEAD-YAP interaction inhibition | inhibition, % at 9.12 µM | 1.4% of 640,000 active | HEK-TIYL cells, TEAD-Gal4/YAP UAS-luciferase luminescence | AID 1259422; in the data active means inhibition above about 32%;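 further: 0% = median of test compound wells and 100% = reference inhibitor wells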
FBW7 act: human FBW7 E3 ligase activation, primary screen; AlphaScreen FBW7–phospho-cyclin E peptide binding, activator screen; normalized activity (activation), % at 26.1 µM; 0.13% of 650,000 active; AID 1259310; in the data active means normalized activity above about 1.9%;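 further: purified mutant Fbw7 with reduced substrate affinity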
Active calls of the source: *. Hits are enriched below; roughly 3.4% of the tested compounds scored in any of these assays.

SMILES | GPR151 ag | MITF primary | TEAD-YAP block | FBW7 act
CC(C)Oc1ccccc1/C=C(\C#N)C(=O)NCCc1ccccc1 | 4 | -3 | 50* | 0
O=C(Cn1nnc(-c2ccccc2NC(=O)C2CC2)n1)Nc1ccccc1 | 0 | -2 | 3 | 0
Cc1nnc(N/N=C/c2ccc(Br)cc2)[nH]c1=O | 1 | 9 | 6 | 1
COc1cc(NC(=O)c2cncc(-c3cccc(C(C)=O)c3)c2)cc(OC)c1OC | -1 | 1 | 59* | 0
CC(C)(C)c1ccc(C(=O)Nc2ccc3c(c2)CN(C(=O)c2ccco2)CC3)cc1 | 2 | 7 | 86* | 0
COc1ccc(OCC(O)CNCC(O)c2ccccc2)c(C(C)(C)C)c1 (centres undefined) | -2 | 33 | 4 | 0
Cc1cc(C(=O)N2CCC(c3nc4ccccc4s3)CC2)nn1C | 1 | 2 | -4 | 0
CCN(CC)c1ccc(N/C(N)=N/c2nc(C)cc(C)n2)cc1 (tested in a mixture with another compound) | 1 | 17 | 58* | 0
Cc1c(/C=C/C(=O)c2ccc(O)cc2)cnn1C | -1 | 0 | 51* | 0
CCCCc1ccc(-c2nc(Nc3ccc(C(F)(F)F)cc3)c3ccccc3n2)cc1 | 0 | -8 | 38* | 0
CCOC(=O)c1ccc(OC(=O)c2cccc(C(=O)Oc3ccc(C(=O)OCC)cc3)n2)cc1 | 0 | 10 | 1 | 0
CCOC(=O)C1=C(C)N=C2SCC(=O)N2C1c1ccc(OC)c2ccccc12 (centres undefined) | 2 | 2 | 7 | 0
CCOC(=O)c1[nH]c(C)c(C(=O)N2CCc3ccccc32)c1C | 0 | -4 | 49* | 0
CCCCc1ccc(-c2nc(Nc3cc(Oc4ccccc4)cc([N+](=O)[O-])c3)c3ccccc3n2)cc1 | 4 | -12 | 50* | 0
COc1ccc(C2C=C(c3ccc(C)cc3)Nc3ncnn32)cc1OC (centres undefined) | 0 | 11 | 54* | 0
O=C(NC(=S)NC1CCS(=O)(=O)C1)c1ccccc1Br (centres undefined) | -1 | -7 | 6 | 0
Cc1[nH]c2ccc(-c3nnc(SCC(=O)N(C(C)C)C(C)C)o3)cc2c1C | -1 | 18 | 36* | 0
O=C(NCc1nc2ccccc2[nH]1)c1cccc(-c2cccs2)n1 | -1 | 6 | 6 | 0
Cc1sc(NC(=O)c2ccco2)c(C(c2cccnc2)N2CCN(c3ccccc3F)CC2)c1C (centres undefined) | 0 | -14 | 37* | 0
COC(=O)CSc1nnc(CNC(=O)c2cccc(C)c2)n1C | 1 | 5 | 2 | 0
Cc1ccc(Cl)cc1N1CCN(C(=O)c2ccc(=O)[nH]c2)CC1 | 3 | 13 | 11 | 0
O=C(NNc1ncnc2c1cnn2-c1ccc(Cl)cc1)c1cccs1 | 1 | -16 | 57* | 0
Cc1ccc(N2C(=O)c3ccncc3C2=O)cc1 | 1 | -8 | 2 | 0
Cn1c(=O)c2cc(C(=O)N/N=C/c3ccc(O)c(O)c3)c(N)nc2n(C)c1=O | 1 | 13 | 4 | 0
COc1ccc(C2CC(c3cccs3)=NN2C(=O)CSc2nnc(CNC(=O)c3ccccc3F)n2-c2ccc([N+](=O)[O-])cc2)cc1 (centres undefined) | 0 | 9 | -1 | 0
SMILES | GPR151 ag | MITF primary | TEAD-YAP block | FBW7 act
CC(=O)c1ccc(N2CCN(S(=O)(=O)c3ccc4c(c3)CC(C)N4C(C)=O)CC2)cc1 (centres undefined) | 0 | -7 | 41* | 0
CCc1ccccc1NC(=O)c1ccc(NCc2ccc(OC)cc2)c([N+](=O)[O-])c1 | 0 | 2 | 57* | 0
CC(=O)Nc1nc(-c2ccc3c(c2)CCN3C(=O)C2CCCCC2)c(C)s1 | 1 | 20 | 78* | 0
CCOCCCn1c(SCC(=O)Nc2ccccc2Cl)nc2ccccc2c1=O | -1 | -6 | -13 | 0
Cc1cccc(OCC(=O)N/N=C\c2ccccc2)c1 | -1 | 21 | 9 | 0
CC1=CSC2=NC(=O)/C(=C/c3cc(C)n(-c4ccccc4C)c3C)C(=N)N12 | 0 | 15 | 68* | 0
CN(CCCC(=O)Nc1ncn[nH]1)S(=O)(=O)c1ccccc1 | -1 | 25 | 9 | 0
COc1ccc(Cl)cc1NC(=O)CSc1ccc(C(=O)O)cn1 | 0 | 2 | -3 | 0
c1ccc2c(c1)nc(NCCCN1CCOCC1)c1nnnn12 | -2 | 7 | -8 | 0
C/C(=N/NC(=S)Nc1cccc(C)c1)c1ccc(N)cc1 | 0 | -5 | -6 | 0
O=C(CCSc1ccccc1)Nc1ccc(O)c(-c2nc3ccccc3s2)c1 | -1 | 5 | -3 | 0
CC/C(C)=N/NC(=O)c1n[nH]c2c1CCC2 | 4 | -23 | 43* | 0
C(=Nc1ccc(N2CCOCC2)cc1)c1ccccc1 | 0 | 14 | 65* | -1
CC(C)(C)C(=O)COc1ccc(S(=O)(=O)N2CCOCC2)cc1Cl | 1 | 0 | -6 | 0
O=C(O)c1ccccc1N=Cc1c(O)ccc2ccccc12 | 0 | 1 | -5 | 0
CCOc1ccc(C(Nc2ccccn2)c2ccc3cccnc3c2O)cc1 (centres undefined) | 1 | 27 | 86* | -1
O=C1CCC2(C(=O)O)c3[nH]c4ccccc4c3CCN12 (centres undefined) | -1 | -10 | 7 | 0
COc1ccc(O)c(/C=N/Nc2nnc(C)c(=O)[nH]2)c1 | -2 | 79* | 72* | -1
CC(=O)Nc1cccc(NC(=O)c2cc3ccccc3oc2=O)c1 | -2 | -9 | 46* | 0
c1ccc(N=C2SCCCN2c2ccccc2)cc1 | -1 | 17 | -8 | 0
CC1(C)CC(=NNC(=O)c2n[nH]c3c2CCCC3)CC(C)(C)N1 | -1 | 11 | 39* | 0
O=C1CCCN1CCCNc1nc(Nc2ccc(-n3ccnc3)cc2)nc2c1ncn2-c1ccccc1 | 0 | 12 | 52* | 0
COc1ccccc1N1CCN(Cc2cc(Cl)c(O)c3ncccc23)CC1 | -1 | 74* | 82* | 0
CCOc1ccc(C(CC(N)=O)CC(=O)O)cc1 (centres undefined) | 1 | -8 | 5 | 0
Cc1cc(C)n2nc(C(=O)N/N=C\c3c(O)ccc4ccccc34)nc2n1 | 0 | 6 | -41 | 0
CCOC(=O)c1cnc(SCC(=O)Nc2ccc3c(c2)n(C)c(=O)n3C)nc1N | -1 | 9 | 2 | 0
N#CC1=C(SCC(=O)Nc2ccc(Br)cc2)NC(=O)CC1c1ccc(O)cc1 (centres undefined) | 0 | 14 | 39* | 0
CN(C)S(=O)(=O)c1ccc(C(=O)NC(=S)Nc2ccc(-c3nc4ccccc4[nH]3)cc2)cc1 | -2 | -17 | -28 | 3.9*
